Source: PubChem BioAssay (Broad Institute)
Wnt bcat act: activators of Wnt/beta-catenin signaling | Wnt/beta-catenin reporter cell assay, activator, plate reader | activation, % at 9.35 µM | 1.2% of 300,000 active | AID 743398; in the data active means activation above about 30%, passing the limit was not always enough; inconclusive means no clear call, values can overlap the other calls;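 further: 0% = neutral control wells and 100% = positive control wells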
MITF act: activators of MITF-driven TRPM1 promoter activity in SK-MEL-5 cells; SK-MEL-5 TRPM1-promoter luciferase, 24 h; % of positive control, neutral wells = 0; activation, % at 12.5 µM; 0.75% of 300,000 active; AID 588334;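 active means mean activation of at least 80% with every replicate also reaching 80%; inconclusive means mean reaches 80% but some replicate falls short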;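 further: 0% = neutral control wells and 100% = parthenolide positive control wells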
esBAF inh: SWI/SNF esBAF complex inhibition; mouse ES cells, Bmi1-luciferase knock-in reporter, 24 h; 100% = twice the neutral-well signal; reporter increase, % at 12.5 µM; 2% of 350,000 active; AID 602393; in the data active means activation above about 40%; inconclusive means no clear call, values can overlap the other calls;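 further: 0% = median of the plate's neutral control wells and 100% = double that signal; a rise in the Bmi1 reporter signal indicates esBAF inhibition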
C2C12 statin: suppression of simvastatin myotoxicity; C2C12 myotubes + simvastatin, ATP luminescence, 48 h; scaled: DMSO 0, geranylgeraniol control 100; rescue of ATP level, % at 7.49 µM; 0.78% of 330,000 active;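 active means mean ATP rescue above about 67%, or every replicate alone reaching that limit, limit read from the data, passing the limit was not always enough; inconclusive means no clear call, values can overlap the other calls; inactive means mean under the limit and some replicate under it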;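 further: myotubes were challenged with 10 µM simvastatin during compound exposure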
The depositor's hits bear a star; ? = inconclusive; / = no result shown. The list is not random: actives were taken first. Their share in the collection is about 3%.

SMILES | Wnt bcat act | MITF act | esBAF inh | C2C12 statin
Cc1ccc(S(=O)(=O)N(C)C[C@@H]2Oc3ccc(NC(=O)Nc4ccc5c(c4)OCO5)cc3CC(=O)N([C@@H](C)CO)C[C@H]2C)cc1 | / | / | 0 | -1
NNC(=O)COc1cccc2cccnc12 | -9 | -5 | -6 | 122*
COc1ccc(S(=O)(=O)Nc2ccc3c(c2)CC(=O)N([C@H](C)CO)C[C@@H](C)[C@H](CN(C)S(C)(=O)=O)O3)cc1 | / | / | 0 | 9
O=C1/C(=C/c2cccs2)CCC/C1=C\c1cccs1 | 36* | 77 | 60* | -2
CNS(=O)(=O)c1ccc(NC(=O)c2ccc(Cl)cc2Cl)cc1 | 0 | 5 | / | /
CCCC#Cc1cnc2c(c1)C(=O)N([C@@H](C)CO)C[C@@H](C)[C@H](CN(C)Cc1ccccc1F)O2 | / | / | -9 | 19
COCC(=O)Nc1ccc2c(c1)C(=O)N(C)[C@@H]1CC[C@H](CC(=O)NC3CCCC3)O[C@H]1CO2 | / | / | 4 | -14
COc1ccccc1CC(=O)O/N=C(\N)c1ccccn1 | -2 | 32 | / | /
O=C(CCc1ccccc1)Nc1ccc(F)cc1F | 13 | 55 | 66* | -2
Nc1ccccc1-c1nc2ccccc2[nH]1 | 55* | 38 | 35 | 5
C[C@H](CO)N1C[C@H](C)[C@@H](CN(C)C)OCc2cn(nn2)CCCC1=O | / | / | -3 | -3
Cc1ccc(C(=O)NC2CCC(C)CC2)s1 (stereo unspecified) | 62* | 50 | / | /
CC1=C(C(=O)Nc2ccc(CC(=O)NCc3ccc(OC(C)C)cc3)cc2)SCCO1 | -7 | 6 | 46* | -45
CCCNC(=O)[C@@H]1[C@@H](CO)[C@@H]2Cn3c(ccc(C4=CCCCC4)c3=O)[C@H]1N2C(=O)CC | / | / | 8 | 25
CCOC(=O)C1(C)C=C(Nc2ccc(OC)cc2)C(=O)N1c1ccc(OC)cc1 (stereo unspecified) | / | -6 | / | /
Cc1ccc(C)c(/C(O)=C2\C(=O)C(=O)N(CCCn3ccnc3)C2c2ccncc2)c1 (stereo unspecified) | -3 | / | 1 | 84*
COc1cc(CNn2nnnc2N)ccc1OCC(=O)NC(C)(C)C | / | 12 | -14 | 8
C[C@H](CO)N1C[C@H](C)[C@H](CN(C)Cc2ccc(C(F)(F)F)cc2)Oc2ccc(NC(=O)CCC(F)(F)F)cc2C1=O | / | / | -5 | -6
COc1ccc(C(=O)N2CCN(c3ccc(C(C)=O)cc3)CC2)cc1S(=O)(=O)N1CCCC1 | 7 | -1 | 48* | 16
COc1cccc(NC(=O)N(C)C[C@H]2Oc3cc(-c4ccccc4F)ccc3S(=O)(=O)N([C@H](C)CO)C[C@H]2C)c1 | / | / | 2 | -24
CCOc1ncnc2c1[nH]c1ccccc12 | 2 | 13 | 20 | 131*
N#Cc1nc(-c2ccc(Cl)cc2)oc1NCc1cccc2c1OCO2 | / | -12 | -6 | 46
CO[C@H]1CN(C)C(=O)c2cc(NC(=O)Nc3cccc(F)c3)ccc2OC[C@H](C)N(C(=O)C2CC2)C[C@H]1C | / | / | 0 | 10
CO[C@H]1CN(C)C(=O)c2cc(NS(=O)(=O)c3ccccc3C)ccc2OC[C@@H](C)NC[C@H]1C | / | / | -4 | 15
CCC(C)c1ccc(NC(=O)C2CC3CCC2C3)cc1 (stereo unspecified) | 26 | / | / | /
SMILES | Wnt bcat act | MITF act | esBAF inh | C2C12 statin
CCOC(=O)Cc1csc(NC(=O)c2cnc3sc(C)cn3c2=O)n1 | 3 | 62 | 47* | 26
CCNC(=O)[C@H]1[C@H](CO)[C@H]2Cn3c(ccc(-c4cccc(OC)c4)c3=O)[C@H]2N1C(=O)NC(C)C | / | / | 0 | 17
Cc1cc(=O)oc2cc(NC(=O)c3ccccc3Cl)ccc12 | ? | 98* | / | /
N#Cc1ccc(C(=O)NC2CCCCCCC2)cc1 | 2 | 107* | 53* | 32
O=C(C[C@@H]1CC[C@@H]2[C@H](COC[C@H](O)CN2Cc2cc(F)ccc2F)O1)NCc1ccc(Cl)cc1 | / | / | 2 | -2
CN1CCN(C(c2ccccc2)c2nnnn2Cc2ccccc2)CC1 (stereo unspecified) | / | 5 | -2 | 141*
COc1cccc(Nc2nc3ccc(OC)cc3s2)c1 | 2 | 115* | / | /
C[C@H]1CN([C@@H](C)CO)C(=O)c2cc(NC(=O)Nc3ccccc3)ccc2O[C@H]1CN(C)S(=O)(=O)c1ccc(Cl)cc1 | / | / | 0 | -40
CO[C@@H]1CN(C)C(=O)c2ccc(NC(=O)C3CC3)cc2OC[C@@H](C)N(CC2CCCC2)C[C@@H]1C | / | / | -9 | 0
COc1ccc(N/C=C2/Sc3ccccc3NC2=O)cc1 | -1 | 47 | 53* | 0
O=C(COC(=O)c1ccccc1Br)NC1CCCC1 | -6 | 58 | 50* | 3
O=C(c1cc(Br)c(Br)s1)N1CCc2ccccc2C1 | 8 | 15 | 42* | 14
COc1cccc(-c2nc(-c3ccccn3)no2)c1OC | 60* | 84* | 43* | -5
COCC(=O)N(C[C@@H]1N[C@@H](CO)[C@H]1c1ccc(C2=CCCCC2)cc1)C(C)C | / | / | -5 | -14
CCC(=O)N1[C@H](CN(C)C(=O)CN2CCOCC2)[C@@H](c2ccccc2)[C@@H]1CO | / | / | -1 | 5
NC(=O)c1ccsc1NC(=O)c1cc(=O)c2ccccc2o1 | 22 | 130* | ? | -5
C[C@H](CO)N1C[C@H](C)[C@@H](CN(C)CC2CC2)OCCCC[C@H](C)Oc2ccc(NC(=O)CCC(F)(F)F)cc2C1=O | / | / | 2 | /
COc1ccc(-c2cc(C(=O)NCC(C)C)no2)cc1 | / | 87* | / | /
O=C(C[C@@H]1C[C@H]2c3cc(NC(=O)C4CCC4)ccc3O[C@H]2[C@@H](CO)O1)NCc1cc(F)ccc1F | / | / | -15 | 7
CCN(CC)c1ccc(-c2nc3cnccc3n2C)cc1 | / | 85* | 40 | -44
CC(=O)c1ccc(-c2cc([C@H]3[C@H]4C=CC[C@@H](C)[C@@H]4C(=O)N3Cc3ccccc3)ccc2F)cc1 | -6 | -7 | -29 | 160*
C[C@H]1CN([C@@H](C)CO)C(=O)c2cccc(NC(=O)Nc3ccc(F)cc3)c2O[C@@H]1CN(C)C(=O)NC1CCCCC1 | / | / | -2 | 4
COc1ccc(S(=O)(=O)N(C)C[C@@H]2Oc3ccc(NC(=O)CCN4CCOCC4)cc3C(=O)N([C@@H](C)CO)C[C@H]2C)cc1 | / | / | -4 | -11
CCN1[C@@H]2c3ccc(-c4cccc(F)c4)c(=O)n3C[C@H]1[C@H](CO)[C@H]2C(=O)NCC1CC1 | / | / | -2 | 7
C[C@H]1CN([C@@H](C)CO)C(=O)Cc2cc(NC(=O)CCCCCC(=O)Nc3ccccc3N)ccc2O[C@@H]1CN(C)S(C)(=O)=O | / | / | -2 | -28
SMILES | Wnt bcat act | MITF act | esBAF inh | C2C12 statin
Cc1cc(NC(=O)c2cccc(Cl)c2)n[nH]1 | 29 | 66 | 47* | 5
O=C(C[C@H]1C=C[C@@H](NS(=O)(=O)c2ccc(F)cc2)[C@H](CO)O1)NCc1ccc(Cl)c(Cl)c1 | / | / | 11 | 6
Cc1ccc(Nc2cc(C)nc(-c3ccccc3)n2)cc1 | ? | 122* | ? | -7
COc1ccc(NC(=O)N(C)C[C@@H]2Oc3c(NC(=O)Nc4ccc(C(F)(F)F)cc4)cccc3C(=O)N([C@@H](C)CO)C[C@@H]2C)cc1 | / | / | -1 | /
Cc1cc(C)c2cc(CN(Cc3ccco3)C(=O)NCc3ccccc3)c(=O)[nH]c2c1 | / | 13 | 9 | 110*
Cc1cc(C)c2cc(CN(CC3CCCO3)C(=S)NCc3ccco3)c(=O)[nH]c2c1 (stereo unspecified) | -1 | -3 | / | /
O=C(NC(=S)Nc1cccc(O)c1)C1CCCCC1 | -4 | 55 | 42* | 0
N/C(=N\OC(=O)c1ccccc1Cl)c1ccncc1 | 13 | 56 | / | /
CCN1C(=O)CC(N2CCN(c3ccc(Cl)cc3)CC2)C1=O (stereo unspecified) | 0 | 0 | -4 | /
O=C(Nc1ccccc1)Nc1ccccc1Br | 8 | 49 | / | /
C/C(CC(=O)Nc1ccc([N+](=O)[O-])cc1)=N\NC(=O)c1ccccc1O | 0 | / | 45* | 4
COc1ccccc1-c1cn(CC[C@H]2CC[C@H](NC(=O)CCN3CCCCC3)[C@H](CO)O2)nn1 | / | / | 7 | 4
CO[C@@H]1CN(C)C(=O)c2cc(NS(=O)(=O)c3ccccc3)ccc2OC[C@@H](C)N(C(=O)NC(C)C)C[C@H]1C | / | / | -2 | 3
